Measurements published in PubChem BioAssay AID1117319 (Southern Research Institute, 2015).
Screen size: about 260,000 compounds; about 1,500 (0.58%) were called active. Roughly 5% stayed inconclusive and do not appear here.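 How the source made its calls: active means inhibition above a set limit at one or more doses, reproduced on every date tested; inconclusive means results disagree between test dates, or hit never tested in dose response; inactive means the rest.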 These entries were drawn from the full list. Results with a measured potency or affinity are listed apart.

Target: Virion infectivity factor (Human immunodeficiency virus type 1 group M subtype B (isolate BH10)) + Virion infectivity factor (Human immunodeficiency virus type 1 group M subtype B (isolate BRU/LAI)) + Virion infectivity factor (Human immunodeficiency virus type 1 group M subtype B (isolate PCV12)) + Virion infectivity factor (Human immunodeficiency virus type 1 group M subtype B (isolate HXB2)) + DNA dC->dU-editing enzyme APOBEC-3G (Homo sapiens) (UniProt P69720+P69721+P69722+P69723+Q9HC16)
Assay: inhibitors of Vif binding to APOBEC3G peptide, primary screen, biochemical, TR-FRET, GST-Vif 1-94, biotin-A3G peptide, dose response retest (AID 1117319);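 further: Vif residues 1-94 fused to GST binding biotinylated APOBEC3G peptide 110-148; 0% = full assay without inhibitor and 100% = GST in place of GST-Vif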
Conditions: stronger effect = higher value

inhibition, inactive:
O=C(NCCCn1ccnc1)C(=O)NCC1OCCN1S(=O)(=O)c1ccccc1 (centres undefined) 20.3%, Cc1ccc(S(=O)(=O)N2CCCc3ccccc32)cc1 3.67%, Cc1ccc(-c2sc(C(=O)NN)c(C)c2C#N)cc1 -0.1%, CCc1noc(C)c1C(=O)NC1CCCc2c1cnn2-c1cc(C)cc(C)c1 (centres undefined) -1.36%, O=C1N[C@@H](c2ccccc2)COC(=O)[C@H](Cc2ccc(F)cc2)CC/C=C/C[C@H]1CC(=O)N(CCO)Cc1ccccc1 3.93%, COc1cccc(-c2cccc(NC(=O)C3CCN(CCCn4cccn4)CC3)c2)c1 6%, CCn1nc(C(=O)Nc2cc(Cl)ccc2-n2cncn2)c2ccccc2c1=O -6.28%, C=CCn1c(O)c(C(CC)=Nc2ccccc2NC(=O)CC)c(=O)[nH]c1=O 30.8%, C=CCn1c(O)c(C(CC)=NCc2cccnc2)c(=O)[nH]c1=O 7.28%, Cc1ccc(OCc2n[nH]c(=S)n2Cc2ccccc2)cc1 24.6%, O=C(Cc1ccccc1)Nc1ccc(N2CCN(Cc3ccccc3F)CC2)cc1 6.73%, COC(=O)C1CCN(C(=O)CCCOc2ccccc2)CC1 8.9%, CC(=O)Nc1ccc(SCC(=O)Nc2ccccc2N2CCOCC2)cc1 -9.09%, COC(=O)c1cc(C(=O)OC)cc(S(=O)(=O)Nc2ccc(Cl)c(N)c2)c1 -4.45%, CN=c1scc(C)n1/N=C/c1ccc2c(c1)OCO2 13.4%, Oc1ccc(/C=N/n2c(-c3ccco3)csc2=Nc2cccnc2)c(O)c1 21%, C=CCN=c1scc(-c2ccccc2)n1/N=C/c1ccccn1 11.2%, COc1ccc(O)c(/C=N/n2c(-c3ccco3)csc2=Nc2cccnc2)c1 6.77%, CN1CCN(CC(O)COc2ccccc2)CC1 (centres undefined) -7.2%, CCCCNc1oc(-c2cccs2)nc1S(=O)(=O)c1ccccc1 -0.64%, CC(C)(CNC(=O)c1cccs1)CNC(=O)c1cccs1 0.17%, O=C(CSc1nccc(=O)[nH]1)NCc1ccc2c(c1)OCO2 3.96%, CCOC(=O)N1CCN(CC(O)COCCC23CC4CC(CC(C4)C2)C3)CC1 (centres undefined) 13.8%, O=c1c2c3c(sc2nc2n1CCCCC2)CCCCC3 0.94%, O=C1CCCc2c1sc1nc3n(c(=O)c21)CCCCC3 2.33%, Nc1ncnc2c1CN(Cc1ccccc1)CC2 -5.85%, CC1(C)CC(=O)C2=C(C1)OC(N)=C(C#N)C2c1ccccc1 (centres undefined) 3.85%, N#CC1(Nc2ccc([N+](=O)[O-])cc2)CCCC1 10.3%, CCOC(=O)C1=C(COC(=O)/C=C/c2ccc(C)o2)NC(=O)NC1C (centres undefined) -5.28%, CCOC(=O)C1=C(COC(=O)/C=C/c2ccc(Cl)cc2)NC(=O)NC1C (centres undefined) 2.25%, O=C(O)/C=C/c1ccccc1Oc1ccccc1 -6.82%, Cc1ccc(N=C2NC(=O)/C(=C/c3cccn3C)S2)cc1C -3.5%, COc1ccc(CCNc2cc(C)nc3c(-c4ccccc4OC)cnn23)cc1OC 3.45%, CC(C)(CO)CN1CCC(n2nccc2NC(=O)C2CCCC2)CC1 -9.4%, COc1ccc2c(c1)C(C)=CC(C)(C)N2C(=O)Nc1ccccc1 1.41%, CCNC(=O)N1c2ccc(OC)cc2C(C)=CC1(C)C 18.1%, COc1cccc(C(C#N)N2CCOCC2)c1 (centres undefined) -0.56%, C/C(=N\NC(=O)CCc1ccc(S(=O)(=O)N2CCOCC2)cc1)c1ccc(OC(F)F)cc1 18.9%, CC(NC(=O)c1ccc(Cn2cc([N+](=O)[O-])cn2)cc1)c1ccccc1 (centres undefined) -7.96%, O=C1C(Cl)=C(N2CCCCCC2)C(=O)N1c1ccccc1 4.82%, O=C1C(Cl)=C(N2CCOCC2)C(=O)N1c1ccc(Br)cc1 12.4%, CCOc1ccccc1C(=O)NC(C(=O)OCC(=O)NNC(=O)c1cccs1)C(C)C (centres undefined) -2.67%, Cc1cc(NN)nc2ccc(Cl)cc12 21%, O=C(Cc1csc(Nc2nc(=S)[nH]c3ccccc23)n1)NCc1ccc(Cl)cc1 3.88%, Cc1cc(SCc2ccc(C(F)(F)F)cc2)nc(=O)[nH]1 4.23%, Clc1cccc(-c2cc3nc4c(c(NCc5ccco5)n3n2)CCCC4)c1 -4.82%, Cc1cccc(-c2cc3nc4c(c(NCc5ccco5)n3n2)CCCC4)c1 3.78%, c1coc(-c2nnc(SCc3cn4ccccc4n3)o2)c1 2.16%, Brc1ccc(CSc2nnc(-c3ccco3)o2)cc1 -2.39%, COc1ccc(-c2c(C)n([O-])c(C)c(-c3ccccc3)[n+]2=O)cc1OC -6.67%, Cc1cccc(OCc2nnc(SCC(=O)Nc3ccc(C)c(Cl)c3)o2)c1 -12%, Cc1cc(C)cc(NC(=O)CN(C)CC(=O)N(CC(C)C)c2c(N)n(CC(C)C)c(=O)[nH]c2=O)c1 1.78%, COc1cc(-c2ccc(NC(C)=O)c(OC)c2)ccc1NC(C)=O 1.06%, O=C(O)c1ccccc1Nc1ccccc1C(=O)O 5.44%, CCOc1cc(-n2nc(C)c(C#N)c2N)nc(SC)n1 -1.98%, COc1cccc(/C=C2\CCCCC2=O)c1 8.63%, CC(NC(=O)C12CC3CC(C1)CC(n1cncn1)(C3)C2)C12CC3CC(CC(C3)C1)C2 (centres undefined) -7.08%, O=C(COC(=O)CCC(=O)N1CCOCC1)Nc1ccc(Br)cc1Br 3.75%, O=C(C1CCCN1S(=O)(=O)c1ccc(Cl)cc1)N1CCCCC1 (centres undefined) -2.58%, O=C(O)c1ccc(N2CCCCC2)cc1 8.04%, O=Cc1ccc(N2CCCCC2)cc1 -6%, Nc1ccc(N2CCN(c3ccc(Cl)c(Cl)c3)CC2)cc1 22.2%, CN1CCN(c2ccc(C(=O)c3ccc(F)cc3)cc2)CC1 -7.54%, CCn1c(SCC(=O)NC2CC2)nnc1-c1ccccc1 -1.91%, COc1ccc(CNC(=O)c2ccccc2NS(C)(=O)=O)cc1 1.78%, C=C(C)CNC(=S)NNC(=O)c1ccncc1 -3.17%, Cc1cc(C)c(S(=O)(=O)NCCc2ccncc2)c(C)c1 -0.3%, CC(NC(N)=O)C(=O)Nc1ccc(Cl)c(S(=O)(=O)Nc2ccc(Br)cc2)c1 (centres undefined) 10.3%, CCOc1ccc(S(=O)(=O)n2ccc(C)n2)cc1 -9.61%, CCOc1ccc(NCCC#N)cc1 -2.11%, CCOc1ccc(NC(=O)NC2CCOC(C)(C)C2)cc1 (centres undefined) 22%, Cc1cc(C)c(NC(=O)CSc2nc3c(c(=O)n2C)SC(C)C3)c(C)c1 (centres undefined) 3.57%, Cc1ccc(C)c(NC(=O)CSc2nc3c(c(=O)n2C)SC(C)C3)c1 (centres undefined) 8.15%, CCC(C)N(NC(C)=O)c1nc(Cl)nc(NC(C)(C)C)n1 (centres undefined) 7.21%, COc1ccc(/C=N/NC(=O)CN(C2=NS(=O)(=O)c3ccccc32)c2ccccc2)cc1 22.5%, CCOC(=O)C1(Cc2cccc(OC)c2)CCN(Cc2ccc(C)s2)CC1 11.4%, Cc1cc(C(C)(C)C)c(O)c(C(C)(C)C)c1 17.9%, Cc1ccc(O)c(Cc2cc(C)cc(Cc3cc(C)ccc3O)c2O)c1 -3.64%, COc1ccc(OC)c(-c2[nH]nc3c2C(c2ccco2)C(C#N)=C(N)O3)c1 (centres undefined) 17.4%, CC(=O)Nc1ccc(S(=O)(=O)Nc2nc3ccc([N+](=O)[O-])cc3s2)cc1 0.77%, O=C(NC1CC1)c1cc(-c2ccccn2)nc2ccccc12 -3.96%, COc1ccc(-c2cc(C(=O)NCC3CCCO3)c3ccccc3n2)cc1 (centres undefined) -7.4%, O=C(Nc1cccc(S(=O)(=O)NC2=NCCC2)c1)c1cc(-c2ccco2)nc2ccccc12 -0.28%, O=C(Nc1cccc(S(=O)(=O)NC2=NCCC2)c1)c1cc(-c2ccccn2)nc2ccccc12 -2.06%, O=C(NCC1CCCO1)c1cc(-c2ccncc2)nc2ccccc12 (centres undefined) -2.45%, O=C(NNC(=O)c1cc(-c2ccco2)nc2ccccc12)c1ccccc1 14%, CN(CCc1ccccn1)S(=O)(=O)c1ccc(F)cc1 1.96%, Cc1cc2c(Nc3ccc(O)cc3)ncnc2s1 -0.33%, N#CC(C#N)=C1NC2(CCCC2)Cc2ccccc21 1.13%, Cc1ccc(Nc2nc(N)nc(CN3CCN(Cc4ccc5c(c4)OCO5)CC3)n2)cc1C 3.16%, CC(C)(O)C#Cc1ccc(C(=O)NCc2ccccc2)s1 6.16%, Cc1cccc(Oc2nc(-c3cccc([N+](=O)[O-])c3)nc3ccccc23)c1C -5.88%, Cc1ccc(NC2=NC(c3ccc(F)cc3)n3c(nc(C)cc3=O)N2)cc1 (centres undefined) 5.66%, CC(C)(C)OC(=O)NCCCC[C@H](NC(=O)c1nc[nH]c1C(=O)N[C@@H](CCCCNC(=O)OC(C)(C)C)C(=O)OC(C)(C)C)C(=O)OC(C)(C)C -5.41%, CC(=O)N1CCN(C(=O)CCC(=O)O)CC1 -4.74%, COc1ccc(N(CC(=O)NCCSCc2ccco2)S(=O)(=O)c2ccc(C)cc2)cc1 -1.79%, Cc1ccc(C)c(N(CC(=O)NCCSCc2ccco2)S(C)(=O)=O)c1 12%, Cc1ccccc1N(CC(=O)NCCSCc1ccco1)S(C)(=O)=O 3.05%, Cc1ccc(N(CC(=O)NCCSCc2ccco2)S(=O)(=O)c2ccc(C)cc2)cc1 -4.1%
